Measured values taken from PubChem BioAssay (EPA / NIEHS).
Results filed as inconclusive are left out. Active and inactive are the calls of the source. The calls were made as follows: active = hit-call score of the fitted dose curve at least 0.9, where 1 is the maximum; inconclusive = response in the unintended direction; inactive = score below 0.9.

Read-out: xenobiotic metabolism (CYP2C9), CYP2C9 (gene 1559)
Experiment: CLD_CYP2C9_6hr: CellzDirect (CLD) Gene Expression Assay for xenobiotic metabolism (CYP2C9) at 6 hours (AID 2283664)
Procedure: CLD_6hr is a cell-based, multiplexed-readout assay that uses hepatocyte, a human liver primary cell, with measurements taken at 6 hours after chemical dosing in a 96-well plate.CLD_CYP2C9_6hr is one of 16 assay component(s) measured or calculated from the CLD_6hr assay. It is designed to make measurements of mRNA induction, a form of inducible reporter, as detected with chemiluminescence signals by Quantitative Nuclease Protection Assay (qNPA) technology.Data from the assay component CLD_CYP2C9_6hr was analyzed at the endpoint, CLD_CYP2C9_6hr, in the positive analysis fitting direction relative to DMSO as the negative control and baseline of activity. Using a type of inducible reporter, gain-of-signal activity can be used to understand changes in the reporter gene as they relate to the gene CYP2C9. Furthermore, this assay endpoint can be referred to as a primary readout. To generalize the intended target to other relatable targets, this assay endpoint is annotated to the cyp intended target family, where subfamily is xenobiotic metabolism.
Human hepatocyte cultures were treated daily for two consecutive days with fresh dosing solutions containing appropriate concentrations of the 320 ToxCast chemicals (chemical identities were blinded to CellzDirect and other ToxCast collaborators), vehicle control (0.2% DMSO), and positive control inducers as summarized in Table 1. Due to the large number of treatment groups and chemicals examined, the ToxCast chemicals were divided into two groups (spanning two independent cultures of hepatocytes from separate donor preparations (Hu778: ToxCast plates 1 and 2; Hu776: ToxCast plates 3 and 4). Each preparation of human hepatocyte cultures was treated with respective vehicle control, medium only control, set of six positive controls/reference chemicals for the five hepatic receptor pathways, and a subset of eight of the ToxCast chemicals (indoxacarb, pyrithiobac-sodium, norflurazon, cyhalofop-butyl, methomyl, thiram, acetochlor, and propiconazole). These replicate data, coupled with internal replicates designed within the blinded ToxCast chemical library, provided additional data to evaluate interindividual differences between hepatocyte preparations and their potential impact on chemical profiles.Cell morphology and integrity were evaluated using phase-contrast microscopy as an indicator of hepatocyte cell health (Tyson & Green, 1987). Cultures for each treatment group (i.e., media, vehicle [0.2% DMSO], positive control inducers [multiple concentrations], and the ToxCast chemicals [multiple concentrations]) were observed and cell morphology was assessed relative to vehicle control cultures at each harvest time point (0, 6, 24, or 48 h). […] Images were evaluated at the conclusion of the study to assess changes in cell integrity and account for the effects of chemical exposure on uncharacteristic changes in concentration-dependent gene expression profiles. The results from these determinations of apparent cytotoxicity were annotated (yes/no) alongside the corresponding qNPA data for reference.At the conclusion of each treatment period, hepatocyte cultures (96-well) were washed with 1 volume of HBSS, lysed by addition of 25 ul ArrayPlate lysis buffer (HTG, Tucson, AZ), and 70 ul/well of Denaturation Oil, denatured by incubation at 95C for 10 min, and frozen at approximately -70C until analysis by nuclease protection assay (qNPA) (Roberts et al., 2007). For qNPA analysis, cell lysates were thawed at 50C for approximately 30 min, qNPA probes were added, and samples were incubated at 95C for 10 min to begin the detection process by denaturing the target RNA, dissociating the duplexes and secondary structure hybridization. At the conclusion of the hybridization period, S1 nuclease reagent was added to each sample to digest all nonprotected nucleotides at 50C for 60-90 min. […]

Compound | outcome
O=C(NC(=O)c1c(F)cccc1F)Nc1ccc(OC(F)(F)C(F)OC(F)(F)F)c(Cl)c1 (centres undefined) | inactive
Cc1cc(C)nc(NC(=O)NS(=O)(=O)c2ccccc2C(=O)OC2COC2)n1 | inactive
Cc1[nH]c(=O)n(C(C)(C)C)c(=O)c1Cl | inactive
CCC(C)(NC(=O)c1cc(Cl)c(C)c(Cl)c1)C(=O)CCl (centres undefined) | inactive
CNC(=O)Oc1ccccc1OC(C)C | inactive
O=[N+]([O-])/N=C1\NCCN1Cc1ccc(Cl)nc1 | inactive
CC1(c2ccc(Oc3ccccc3)cc2)OC(=O)N(Nc2ccccc2)C1=O (centres undefined) | inactive
O=C(O)CCCOc1ccc(Cl)cc1Cl | inactive
C[C@H]1[C@H](c2ccc(Cl)cc2)SC(=O)N1C(=O)NC1CCCCC1 | inactive
CNC(=O)CSP(=S)(OC)OC | inactive
CCCN(CCOc1c(Cl)cc(Cl)cc1Cl)C(=O)n1ccnc1 | inactive
Oc1cc(Cl)ccc1Oc1ccc(Cl)cc1Cl | inactive
CCc1ccc(C(=O)NN(C(=O)c2cc(C)cc(C)c2)C(C)(C)C)cc1 | inactive
[2H]C1([2H])[n+]2ccccc2-c2cccc[n+]2C1([2H])[2H] | inactive
COc1cc(OC)nc(NC(=O)NS(=O)(=O)c2cc(NC=O)ccc2C(=O)N(C)C)n1 | inactive
OCCOc1ccccc1 | inactive
COC(=O)c1ccccc1CS(=O)(=O)NC(=O)Nc1nc(OC)cc(OC)n1 | inactive
COC(=O)c1ccccc1S(=O)(=O)NC(=O)N(C)c1nc(C)nc(OC)n1 | inactive
O=C(O)COc1ccc(Cl)cc1Cl | inactive
